Measured values published in PubChem BioAssay (Tox21).
Inconclusive results are not listed. Values without a mark were called inactive. Calls come from the whole dose curve; as a rule, active = well fitted curve in the direction sought with a large enough effect in the repeat runs; inconclusive = weak or mixed curves; inactive = no such curve, though single readings can be large; an effect the other way counts as inactive or inconclusive.

Test: A CellTox Green Cytotoxicity Assay to monitor cytotoxicity in HepG2 cells - 16 hour (AID 1224876); note: nearly all actives have a fitted effect of over 45% in size
Details: CellTox Green fluorescence; series mostly up to 76.8 µM; cytotoxicity increase: at the top concentration
Procedure, shortened: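 Read-out is fluorescence of a cyanine dye excluded from live cells that stains DNA of dead HepG2 cells, with signal proportional to cytotoxicity. Plates were read at 0, 8, 16, 24, 32 and 40 h after compound addition.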
% is set by controls: 0 for no effect and ±100 for the full control effect.

| SMILES | cytotoxicity increase |
| --- | --- |
| O=c1oc2c(O)c(O)cc3c(=O)oc4c(O)c(O)cc1c4c23 | 1.02% [at 15.8 µM] |
| Cc1nnc(SCC2=C(C(=O)O)N3C(=O)[C@@H](NC(=O)Cn4cnnn4)[C@H]3SC2)s1 | -1.07% [at 35.3 µM] |
| Cc1cc(S(=O)(=O)O)c(N)cc1Cl | 1.42% |
| COc1cc(C)ccc1C(C)C | 5.92% |
| Cc1ccsc1C(=CCCN1CCC[C@@H](C(=O)O)C1)c1sccc1C | -5.71% [at 35.3 µM] |
| C=CC1CO1 (stereo not drawn) | -1.9% |
| CNCCC(Oc1ccccc1OC)c1ccccc1 (stereo not drawn) | -6.98% [at 35.3 µM] |
| FC(F)(F)C(F)(F)C(F)(F)C(F)(F)C(F)(F)C(F)(F)C(F)(F)C(F)(F)Br | 3.68% [at 35.3 µM] |
| CCN(CC)C(=O)N(CC)CC | 10.6% |
| CN(CC1(C)CCCO1)S(=O)(=O)c1ccc(Cl)c(S(N)(=O)=O)c1 (stereo not drawn) | 1.47% [at 35.3 µM] |
| O=CCCc1ccccc1 | -9.68% |
| CN1C(=O)CC(c2ccccc2)C1=O (stereo not drawn) | -18.6% [at 35.3 µM] |
| CCCN(CCC)C(=O)C(CCC(=O)O)NC(=O)c1ccccc1 (stereo not drawn) | -3.28% [at 35.3 µM] |
| CC(=O)Nc1ccc(C)c(Cl)c1 | -7.86% |
| CCCCN1C[C@H](O)[C@@H](O)[C@H](O)[C@H]1CO | 1.02% [at 35.3 µM] |
| Cc1cccc(C)c1NC(=O)CN1CCCCCC1 | -0.856% [at 35.3 µM] |
| CO[C@@]1(NC(=O)CSCC#N)C(=O)N2C(C(=O)O)=C(CSc3nnnn3C)CS[C@@H]21 | -6.23% [at 35.3 µM] |
| FC(F)(F)C(Cl)(Cl)Cl | 8.21% |
| CCC(=O)Nc1ccc(O)cc1 | -5.03% [at 35.3 µM] |
| N#Cc1ccc(C(c2ccc(C#N)cc2)n2cncn2)cc1 | -3.96% [at 35.3 µM] |

| SMILES | cytotoxicity increase |
| --- | --- |
| CCOc1ccc2nc(N)sc2c1 | -2.94% |
| Cc1ccc([N+](=O)[O-])cc1Cl | -6.78% |
| CCCCCCC | 0.694% |
| CCc1cc(Cl)c(OC)c(C(=O)NC[C@@H]2CCCN2CC)c1O | 7.35% [at 35.3 µM] |
| CC(C)O | 1.4% |
| CC(CNC1CCCCC1)OC(=O)c1ccccc1 (stereo not drawn) | 0.0088% [at 35.3 µM] |
| CC(=O)OC1C2(C)CCC(C2)C1(C)C (stereo not drawn) | -14.5% |
| COc1ccc(S(=O)(=O)Nc2nnc(CC(C)C)s2)cc1 | -4.56% [at 35.3 µM] |
| NC/C=C/C(=O)O | -8.03% [at 35.3 µM] |
| C1CSCCS1 | 2.92% |
| C[C@]12C(=O)OC(=O)[C@H]1[C@H]1C=C[C@@H]2C1 | 1.13% |
| OCCN(CCO)CCN(CCO)CCO | -0.256% |
| O=S(=O)(O)C(F)(F)F | 4.92% |
| CC(C)NCC(O)COc1ccc(CCOCC2CC2)cc1 (stereo not drawn) | 8.98% [at 35.3 µM] |
| NC1=NCC2c3ccccc3Cc3ccccc3N12 (stereo not drawn) | -42.4% [at 35.3 µM] |
| CC(C)(CO)[C@@H](O)C(=O)NCCC(=O)O | 4.96% |
| CCCCNC(=S)NCCCC | -8.09% |
| CC(C)CCCCCCc1ccc(OCCOCCO)cc1 | -5.17% |
| CC(=O)O[C@H]1CC[C@@]2(C)C(=CC[C@@H]3[C@@H]2CC[C@]2(C)C(C(C)=O)=CC[C@@H]32)C1 | -2.48% [at 35.3 µM] |

Test: qHTS RealTime-Glo MT Cell Viability Assay in HepG2 cells - 32 hour (AID 1224877); note: nearly all actives have a fitted effect of over 55% in size
Details: RealTime-Glo luminescence; series mostly up to 76.8 µM; activity change, negative = cytotoxic: at the top concentration
Procedure, shortened: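 HepG2 cells were seeded at 600 cells/well together with NanoLuc luciferase and a cell-permeant prosubstrate, preincubated 5 h at 37 C/5% CO2, then pin-dosed with compounds in DMSO. Nonlytic luminescence from viable cells was read at each time point.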

| SMILES | activity change, negative = cytotoxic |
| --- | --- |
| O=c1oc2c(O)c(O)cc3c(=O)oc4c(O)c(O)cc1c4c23 | -12.3% [at 15.8 µM] |
| Cc1nnc(SCC2=C(C(=O)O)N3C(=O)[C@@H](NC(=O)Cn4cnnn4)[C@H]3SC2)s1 | 0.16% [at 35.3 µM] |
| Cc1cc(S(=O)(=O)O)c(N)cc1Cl | 0.291% |
| COc1cc(C)ccc1C(C)C | 2.14% |
| Cc1ccsc1C(=CCCN1CCC[C@@H](C(=O)O)C1)c1sccc1C | 0.182% [at 35.3 µM] |
| C=CC1CO1 (stereo not drawn) | 2.81% |
| CNCCC(Oc1ccccc1OC)c1ccccc1 (stereo not drawn) | 1.56% [at 35.3 µM] |
| FC(F)(F)C(F)(F)C(F)(F)C(F)(F)C(F)(F)C(F)(F)C(F)(F)C(F)(F)Br | 1.56% [at 35.3 µM] |
| CCN(CC)C(=O)N(CC)CC | 1.15% |
| CN(CC1(C)CCCO1)S(=O)(=O)c1ccc(Cl)c(S(N)(=O)=O)c1 (stereo not drawn) | 2.44% [at 35.3 µM] |
| O=CCCc1ccccc1 | 4.11% |
| CN1C(=O)CC(c2ccccc2)C1=O (stereo not drawn) | 0.209% [at 35.3 µM] |
| CCCN(CCC)C(=O)C(CCC(=O)O)NC(=O)c1ccccc1 (stereo not drawn) | 0.0445% [at 35.3 µM] |
| CC(=O)Nc1ccc(C)c(Cl)c1 | 0.721% |
| CCCCN1C[C@H](O)[C@@H](O)[C@H](O)[C@H]1CO | 0.863% [at 35.3 µM] |
| Cc1cccc(C)c1NC(=O)CN1CCCCCC1 | -0.74% [at 35.3 µM] |
| CO[C@@]1(NC(=O)CSCC#N)C(=O)N2C(C(=O)O)=C(CSc3nnnn3C)CS[C@@H]21 | 0.0579% [at 35.3 µM] |
| FC(F)(F)C(Cl)(Cl)Cl | -4.24% |
| CCC(=O)Nc1ccc(O)cc1 | 2.2% [at 35.3 µM] |
| N#Cc1ccc(C(c2ccc(C#N)cc2)n2cncn2)cc1 | 0.107% [at 35.3 µM] |

| SMILES | activity change, negative = cytotoxic |
| --- | --- |
| CCOc1ccc2nc(N)sc2c1 | 2.07% |
| Cc1ccc([N+](=O)[O-])cc1Cl | 4.6% |
| CCCCCCC | -2.5% |
| CCc1cc(Cl)c(OC)c(C(=O)NC[C@@H]2CCCN2CC)c1O | -2.98% [at 35.3 µM] |
| CC(C)O | 2.1% |
| CC(CNC1CCCCC1)OC(=O)c1ccccc1 (stereo not drawn) | -4.91% [at 35.3 µM] |
| CC(=O)OC1C2(C)CCC(C2)C1(C)C (stereo not drawn) | -0.0895% |
| COc1ccc(S(=O)(=O)Nc2nnc(CC(C)C)s2)cc1 | 2.48% [at 35.3 µM] |
| NC/C=C/C(=O)O | 1.08% [at 35.3 µM] |
| C1CSCCS1 | 1.85% |
| C[C@]12C(=O)OC(=O)[C@H]1[C@H]1C=C[C@@H]2C1 | 0.891% |
| OCCN(CCO)CCN(CCO)CCO | 2.21% |
| O=S(=O)(O)C(F)(F)F | 1.46% |
| CC(C)NCC(O)COc1ccc(CCOCC2CC2)cc1 (stereo not drawn) | -1.56% [at 35.3 µM] |
| NC1=NCC2c3ccccc3Cc3ccccc3N12 (stereo not drawn) | -24.3% [at 35.3 µM] |
| CC(C)(CO)[C@@H](O)C(=O)NCCC(=O)O | 0.9% |
| CCCCNC(=S)NCCCC | 0.866% |
| CC(C)CCCCCCc1ccc(OCCOCCO)cc1 | 1% |
| CC(=O)O[C@H]1CC[C@@]2(C)C(=CC[C@@H]3[C@@H]2CC[C@]2(C)C(C(C)=O)=CC[C@@H]32)C1 | -10.9% [at 35.3 µM] |
